# Experimental data published in the supplement of paper PMC6992640.
# ± gives the standard deviation of the averaged measurements.
# How the values were obtained:
# Assay in all cases: cell viability (% of vehicle); higher = less cytotoxic
# Conditions in all cases: 10 µM; 72 h
# [1] = system: HCI01 (cells of a triple-negative basal-like breast cancer xenograft)
# [2] = system: HCI03 (cells of an ER-positive luminal breast cancer xenograft)
# [3] = system: HCI09 (cells of a triple-negative luminal androgen receptor type breast cancer xenograft)
# [4] = system: HCI11 (cells of an ER-positive luminal breast cancer xenograft)
# [5] = system: HCI13 (cells of an ER-positive luminal breast cancer xenograft)
# [6] = system: HCI16 (cells of a triple-negative basal-like breast cancer xenograft)
# [7] = system: UCD52 (cells of a triple-negative basal-like breast cancer xenograft)
# [8] = system: WHIM2 (cells of a triple-negative basal-like breast cancer xenograft)
# [9] = system: WHIM30 (cells of a triple-negative basal-like breast cancer xenograft)
# 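Further: PDX cells carrying CMV promoter-driven luciferase, viability read as total photon flux per second by IVIS imaging following D-luciferin, vehicle control 0.1% DMSO.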
SMILES,cell viability [1],cell viability [2],cell viability [3],cell viability [4],cell viability [5],cell viability [6],cell viability [7],cell viability [8],cell viability [9]
CCCC(=O)OCOC(=O)C1=C(C)NC(C)=C(C(=O)OC)C1c1cccc(Cl)c1Cl (configuration not stated) [Clevidipine Butyrate],106.5 ± 0.58,126,104 ± 19,112,105 ± 6.6,88.1,92.2 ± 1.5,100 ± 6.3,91 ± 2.4
Cc1ncc(C[n+]2csc(CCO)c2C)c(N)n1.Cl.[Cl-] [Thiamine HCl (Vitamin B1)],113 ± 8.6,143,103 ± 16,88.6,59.8 ± 11,103,122 ± 39,149 ± 25,143 ± 3.5
COc1cc2nc(N3CCN(C(=O)C4COc5ccccc5O4)CC3)nc(N)c2cc1OC.CS(=O)(=O)O (configuration not stated) [Doxazosin Mesylate],116.9 ± 0.43,94.7,73.2 ± 34,83.3,103 ± 15,123,92.4 ± 14,62.6 ± 10,117 ± 13
Nc1nc(F)nc2c1ncn2C1OC(CO)C(O)C1O (configuration not stated) [Fludarabine],131 ± 27,134,103 ± 10,116,165 ± 10,171,105 ± 4,106 ± 2,121 ± 8.2
CC(=O)[C@@]1(O)CC[C@H]2[C@@H]3CCC4=CC(=O)CCC4=C3[C@@H](c3ccc(N(C)C)cc3)C[C@@]21C [Ulipristal],70.8 ± 48,147,36.6 ± 13,82.9,113 ± 3.3,118,93.5 ± 11,87.8 ± 10,142 ± 1.3
CC(=O)OCC(CCn1cnc2cnc(N)nc21)COC(C)=O [Famciclovir],112 ± 17,114,93.4 ± 4.1,96.3,123 ± 7.6,136,85.3 ± 8.4,106 ± 7.2,114 ± 2.1
Cc1cc(C)nc(NS(=O)(=O)c2ccc(N)cc2)n1 [Sulfamethazine],86 ± 14,88.9,101 ± 3.9,89.6,112 ± 6.1,114,91.9 ± 5.5,95.7 ± 21,132 ± 1.9
O=C(O)CCc1nc(-c2ccccc2)c(-c2ccccc2)o1 [Oxaprozin],121 ± 25,102,89.1 ± 2.8,106,108 ± 1.6,122,99.29 ± 0.38,101 ± 11,151 ± 17
Cc1ccc(=O)n(-c2ccccc2)c1 [Pirfenidone],92.4 ± 3,99.8,103 ± 26,89.4,106 ± 4.5,91.3,85.5 ± 5.1,97 ± 15,111 ± 11
COc1nc(N)nc2c1ncn2C1OC(CO)C(O)C1O (configuration not stated) [Nelarabine],127 ± 20,117,113 ± 0.87,95.9,86.3 ± 5.3,98.4,111 ± 21,96.7 ± 21,115 ± 17
COC(=O)CCc1ccc(OCC(O)CNC(C)C)cc1.Cl (configuration not stated) [Esmolol HCl],133 ± 46,121,96.2 ± 1.9,95.3,96.8 ± 12,122,105 ± 18,108 ± 17,113 ± 2.2
CC(COc1ccccc1)N(CCCl)Cc1ccccc1.Cl (configuration not stated) [Phenoxybenzamine HCl],122 ± 3.3,131,133 ± 28,114,150 ± 8.9,195,104.7 ± 0.72,93.9 ± 10,191 ± 9.4
Oc1ccc(C2CNCCc3c2cc(O)c(O)c3Cl)cc1 (configuration not stated) [Fenoldopam],125 ± 16,101,107 ± 8.1,101,90.4 ± 2.4,124,110.5 ± 0.48,96.8 ± 13,126 ± 9.5
CCc1nc(N)nc(N)c1-c1ccc(Cl)cc1 [Pyrimethamine],111 ± 6.4,129,81.6 ± 8.9,121,105 ± 12,109,75.2 ± 2.4,119 ± 4.7,104 ± 1.9
Cc1ccc(O)c(C(CCN(C(C)C)C(C)C)c2ccccc2)c1.O=C(O)C(O)C(O)C(=O)O (configuration not stated) [Tolterodine tartrate],113 ± 38,101,96.8 ± 7.1,93.6,97.1 ± 18,133,60.5 ± 8.9,91.5 ± 2.5,92.5 ± 1.7
CC1OC(OCC2OC(Oc3c(-c4ccc(O)c(O)c4)oc4cc(O)cc(O)c4c3=O)C(O)C(O)C2O)C(O)C(O)C1O (configuration not stated) [Rutin],107 ± 32,128,101 ± 9.8,102,118 ± 8.5,138,103 ± 14,122 ± 9.8,101 ± 13
OC(Cn1cncn1)(Cn1cncn1)c1ccc(F)cc1F [Fluconazole],71.5 ± 43,153,99.3 ± 22,94.2,112 ± 4.8,119,76.5 ± 8.7,99.2 ± 27,180 ± 2.3
COc1ccc(C2(C#N)CCC(C(=O)O)CC2)cc1OC1CCCC1 (configuration not stated) [Cilomilast],120 ± 9.7,114,89 ± 22,88.4,104 ± 9.8,146,103 ± 12,117 ± 8.9,113.9 ± 0.63
